For 21 compounds, growth inhibition results are on record in PubChem BioAssay (NCI).

This is part of a sample that, as a whole, favours compounds with a hit. Of some 79,000 tested, about 15% had one in any assay. Unmarked numbers belong to inactive results. Active and inactive are the calls of the source. No stated cut-off is given here; in the data, active means growth inhibition above about 70%; inactive means the rest.

A short description of assay [1]: NCI Yeast Anticancer Drug Screen. Data for the rad50 strain (AID 155).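 Further: 0% = growth of vehicle-only cultures of the same strain.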 Conditions: S. cerevisiae rad50 strain growth inhibition; at 50.0 µM; active compounds read high. The gist of the method: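 Genetically altered yeast (DNA repair pathway); compound treatment; growth inhibition vs vehicle ctrl.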
Assay [2] can be described thus: NCI Yeast Anticancer Drug Screen. Data for the mec2-1 strain (AID 157). The settings on record: S. cerevisiae mec2-1 strain, at 50.0 µM, active compounds read high. The gist of the method: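 Growth inhibition is read against vehicle-treated controls after compound exposure of the mec2-1 yeast strain, which is defective in DNA damage repair or cell cycle control.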
The nature of assay [3]: NCI Yeast Anticancer Drug Screen. Data for the sgs1 mgt1 strain (AID 161).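 Further: 0% = growth of cultures given vehicle only.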 The settings on record: S. cerevisiae sgs1 mgt1 strain, at 50.0 µM, active compounds read high. The gist of the method: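 Growth of a repair-deficient yeast mutant was monitored after compound treatment and expressed as inhibition relative to vehicle-treated cultures.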
Assay [4] is described as follows: NCI Yeast Anticancer Drug Screen. Data for the cln2 rad14 strain (AID 165).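 Further: 0% = growth equal to vehicle treated cultures.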 The settings on record: S. cerevisiae cln2 rad14 strain, at 50.0 µM, active compounds read high. The gist of the method:
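Growth inhibition, relative to vehicle-treated controls, is the read-out. The test organism is a yeast strain with defined genetic alterations, cln2 rad14.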

Assay [5] can be described thus: NCI Yeast Anticancer Drug Screen. Data for the bub3 strain (AID 167). Conditions: S. cerevisiae bub3 mutant strain, at 50.0 µM, active compounds read high. The gist of the method:
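Yeast carrying a defined mutation is treated with each compound, and growth is compared with that of vehicle-exposed cells to give inhibition.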

The nature of assay [6]: NCI Yeast Anticancer Drug Screen. Data for the mlh1 rad18 strain (AID 175). Conditions: S. cerevisiae mlh1 rad18 strain growth inhibition; at 50.0 µM; active compounds read high. The gist of the method: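 Cells of a genetically altered yeast strain, deficient in DNA damage repair, were treated with compound. Their growth was then compared with that of vehicle-treated cultures to give inhibition.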

`O=C1c2ccccc2C(=O)c2[nH]ncc21`: the growth inhibition in assay [1] is 18.4%; in assay [2], 13.8%; in assay [3], -3.25%; in assay [4], -61.6%; in assay [5], 10.1%; in assay [6], -1.8%.

For `CCN(CC)c1cc2c(cc1Br)-c1ccccc1C2=O`, the growth inhibition in assay [1] was 4%; in assay [2] it was -2.9%; in assay [3], 5.7%; in assay [4], 52.2%; in assay [5] it was 7.95%; in assay [6] it was 36%.

Turning to `CN1CCN(C2=NCCO2)CC1`, the growth inhibition was 6.4% in assay [1]; 22.1% in assay [2]; 32.3% in assay [3]; 32% in assay [4]; 12.8% in assay [5]; 20.2% in assay [6].

For `C=C1c2nc3ccccc3n2C=C(c2ccccc2)N1c1ccc([N+](=O)[O-])cc1`, the growth inhibition is 8.05% in assay [1]; 41.6% in assay [2]; 3.75% in assay [3]; 13.6% in assay [4]; 22.4% in assay [5]; 27.9% in assay [6].

Take `COc1cc2c(c3c1CCC(C)(C)O3)Cc1c(cc(OC)c(OC)c1CCC(C)(C)O)O2`: the growth inhibition in assay [1] was 41.8%; in assay [2], -3.9%; in assay [3], 3.6%; in assay [4], 0.4%; in assay [5] it was 3%; in assay [6] it was 7.6%.

As for `COc1ccc(-c2nnc3n(C)c4ccccc4n3c2=O)cc1`, the growth inhibition in assay [1] is 3.25%; in assay [2], 8.55%; in assay [3], 16.4%; in assay [4] it was 26.5%; in assay [5] it was 23.4%; in assay [6] it was -23.2%.

As to `CCCCCCCCC(=O)N1SC(NC(=O)OC)=Nc2ccccc21`, the growth inhibition in assay [1] was 98.2% (active); in assay [2], 98.2% (active); in assay [3], 98% (active); in assay [4] it was 90.2% (active); in assay [5] it was 97% (active); in assay [6] it was 98.1% (active).

As for `CCOC(=O)C(=CN(C)c1ccc(C)cc1)C(=O)OCC`, the growth inhibition was 20.4% in assay [1]; 2.65% in assay [2]; 8.2% in assay [3]; 9.7% in assay [4]; 25.6% in assay [5]; 8.9% in assay [6].

As to `N#Cc1c(-c2ccccc2)cc(-c2ccc(N)cc2)[nH]c1=O`, the growth inhibition was 26.5% in assay [1]; 3.65% in assay [2]; 13.2% in assay [3]; 33.4% in assay [4]; 11.6% in assay [5]; 20.3% in assay [6].

As for `O=C(O)C(Cl)C(Cl)c1ccc(Cl)cc1` (stereo unspecified), the growth inhibition was -2.6% in assay [1]; 7.15% in assay [2]; 6.15% in assay [3]; -57.3% in assay [4]; 11.9% in assay [5]; 6.6% in assay [6].

Consider `CCC1CCCCCC1=O` (stereo unspecified), for which the growth inhibition is -34% in assay [1]; -27.2% in assay [2]; -18.6% in assay [3]; -25.4% in assay [4]; -30.4% in assay [5]; -21.3% in assay [6].

For `CCCC(=O)OCC(C)(C)COC(=O)CCC`, the growth inhibition in assay [1] is -5.65%; in assay [2], -13.2%; in assay [3], 10.9%; in assay [4], 3.5%; in assay [5], 16%; in assay [6], 6.6%.

As to `CCOC(=O)c1ccc(Cl)cc1`, the growth inhibition in assay [1] was -14%; in assay [2], -16.8%; in assay [3], -25.1%; in assay [4], -23.8%; in assay [5], -30.8%; in assay [6], -25.1%.

Turning to `CNc1ccc(C(=O)O)cc1`, the growth inhibition in assay [1] is -7.8%; in assay [2], -14%; in assay [3], -2.25%; in assay [4], 5.1%; in assay [5], -0.5%; in assay [6] it was -9.9%.

Consider `Cc1ccc(S(=O)(=O)CNC(=O)C(O)(O)C(F)(F)F)cc1`, for which the growth inhibition in assay [1] is -24.9%; in assay [2] it was -2.5%; in assay [3] it was -9.45%; in assay [4], 27.8%; in assay [5], -1.9%; in assay [6], -12.4%.

On to `O=c1c2cnc3cc(Cl)ccc3c2[nH]n1-c1ccc(Cl)cc1`, for which the growth inhibition in assay [1] is -1.3%; in assay [2] it was 0.45%; in assay [3], 1.85%; in assay [4] it was -2.55%; in assay [5], 2.75%; in assay [6] it was 2.9%.

Regarding `CCCCCCCCCCCCCCCCCCOC(=O)C1CCCN1` (stereo unspecified), the growth inhibition is -10% in assay [1]; 22.9% in assay [2]; 12.8% in assay [3]; 3.15% in assay [4]; 12.4% in assay [5]; 8.6% in assay [6].

Consider `COCCn1nc(-c2ccc(Cl)cc2)c(-c2ccc(Cl)cc2)c(C(C)=O)c1=O`, for which the growth inhibition in assay [1] was 12.2%; in assay [2], -5.15%; in assay [3], 0.9%; in assay [4] it was 9.05%; in assay [5] it was -1.7%; in assay [6], -7.85%.

On to `Cc1ccc2occ(/C=N/NC(N)=S)c(=O)c2c1`, for which the growth inhibition in assay [1] is -11.4%; in assay [2], -2.7%; in assay [3], 12.3%; in assay [4] it was 0.6%; in assay [5], 1.2%; in assay [6], 0.8%.

In the case of `Cc1cnc(C)c(C(O)c2ccccc2)n1` (stereo unspecified), the growth inhibition is -5.9% in assay [1]; -10.3% in assay [2]; -3.7% in assay [3]; -17.9% in assay [4]; -9.3% in assay [5]; -3.65% in assay [6].

With `CCCC(=O)OCc1ccc(Cl)cc1`, the growth inhibition in assay [1] was 24.6%; in assay [2] it was 12.8%; in assay [3], 6.9%; in assay [4], 5.15%; in assay [5], 6.55%; in assay [6] it was 3.35%.
